In PubChem BioAssay (Tox21):
Results filed as inconclusive are left out. Activity calls are given as the source filed them. Unless noted, calls come from the whole dose curve; as a rule, active = well fitted curve in the direction sought with a large enough effect in the repeat runs; inconclusive = weak or mixed curves; inactive = no such curve, though single readings can be large; an effect the other way counts as inactive or inconclusive.

What was measured:
[1] = A CellTox Green Cytotoxicity Assay to monitor cytotoxicity in HEK293 cells - 32 hour (AID 1224881); note: nearly all actives have a fitted effect of over 40% in size
Summary of the method: (§1)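 Cytotoxicity was tracked continuously in HEK293 cells by a DNA-binding dye excluded from viable cells. Compounds were transferred in DMSO 5 h after seeding; fluorescence was recorded at intervals up to 40 h.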

[2] = A CellTox Green Cytotoxicity Assay to monitor cytotoxicity in HepG2 cells - 0 hour (AID 1224882); note: nearly all actives have a fitted effect of over 35% in size
Summary of the method: (§2)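 Real-time, homogeneous cytotoxicity readout: dead-cell DNA staining by CellTox Green in HepG2 monolayers, fluorescence measured at timed intervals up to 40 h of continuous compound exposure.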

[3] = A CellTox Green Cytotoxicity Assay to monitor cytotoxicity in HepG2 cells - 32 hour (AID 1224883); note: nearly all actives have a fitted effect of over 50% in size; note: potency is the fitted concentration of half-maximal effect
Summary of the method: as §2

[4] = A CellTox Green Cytotoxicity Assay to monitor cytotoxicity in HEK293 cells - 8 hour (AID 1224884); note: nearly all actives have a fitted effect of over 35% in size
Summary of the method: as §1

[5] = qHTS RealTime-Glo MT Cell Viability Assay in HepG2 cells - 16 hour (AID 1224885); note: nearly all actives have a fitted effect of over 50% in size
Summary of the method: (§3)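 Compound treatment began 5 h after plating HepG2 cells (600/well) with NanoLuc luciferase and prosubstrate. Plates stayed at 37 C for 40 h; luminescence was captured at six time points, 0 h through 40 h.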

[6] = qHTS RealTime-Glo MT Cell Viability Assay in HEK293 cells - 24 hour (AID 1224886); note: nearly all actives have a fitted effect of over 50% in size; note: potency is the fitted concentration of half-maximal effect
Summary of the method: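 Quantitative high-throughput screen of the Tox21 10K library in HEK293: cells and RealTime-Glo reagents plated together, compound added at 5 h, luminescence monitored through 40 h at 37 C.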

[7] = qHTS RealTime-Glo MT Cell Viability Assay in HEK293 cells - 8 hour (AID 1224887); note: nearly all actives have a fitted effect of over 50% in size; note: potency is the fitted concentration of half-maximal effect
Summary of the method: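 Nonlytic bioluminescent viability monitoring. HEK293 at 600 cells/well with reagent; 5 h settle; compound transfer by pintool; plates held at 37 C and read at set time points.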

[8] = A CellTox Green Cytotoxicity Assay to monitor cytotoxicity in HEK293 cells - 16 hour (AID 1224888); note: nearly all actives have a fitted effect of over 35% in size
Summary of the method: as §1

[9] = qHTS RealTime-Glo MT Cell Viability Assay in HepG2 cells - 0 hour (AID 1224889); note: nearly all actives have a fitted effect of over 50% in size
Summary of the method: as §3

[10] = A CellTox Green Cytotoxicity Assay to monitor cytotoxicity in HepG2 cells - 8 hour (AID 1224890); note: nearly all actives have a fitted effect of over 45% in size
Summary of the method: as §2

[11] = qHTS assay to identify small molecule antagonists of the androgen receptor (AR) signaling pathway using the MDA cell line in the presence of 0.5 nM R1881 - cell viability counter screen (AID 1259242); note: nearly all actives have a fitted effect of over 45% in size; note: potency is the fitted concentration of half-maximal effect
Summary of the method: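 Cytotoxicity toward MDA-kb2 cells is measured by CellTiter-Fluor live-cell protease fluorescence after 16 hr compound exposure at 37C in the presence of 0.5 nM R1881 stimulator.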

[12] = qHTS assay to identify small molecule antagonists of the sonic hedgehog signaling (Shh) pathway - cell viability counter screen (AID 1259367); note: nearly all actives have a fitted effect of over 55% in size; note: potency is the fitted concentration of half-maximal effect
Summary of the method: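 Cells: 3T3 Gli1-Luc, 2,000/well, 4 hr pre-incubation. Compounds in DMSO, then conditioned medium. Incubation 24 hr, 37C, 5% CO2. CellTiter-Fluor at 23 hr, 1 hr, fluorescence.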

[13] = qHTS assay to identify small molecule agonists of the sonic hedgehog signaling (Shh) pathway (AID 1259368; calls by dose curve;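 note: NIH/3T3-derived 3T3Gli1-Luc cells carrying a stable Gli1-driven firefly luciferase reporter; series mostly up to about 92 µM; nearly all actives have a fitted effect of over 15% in size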)
Summary of the method: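 Steps: seed 3T3 Gli1-Luc cells, incubate 4 hr at 37 C, pin-transfer compounds in DMSO alongside a positive control, incubate 24 hr, add luciferase detection reagent, wait 30 min at room temperature, read luminescence.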

[14] = qHTS assay to identify small molecule antagonists of the estrogen receptor alpha (ER-alpha) signaling pathway using the BG1 cell line in the presence of 0.1 nM 17-beta-estradiol - cell viability counter screen (AID 1259241); note: nearly all actives have a fitted effect of over 40% in size
Summary of the method: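 CellTiter-Fluor read (30 min, 37C) on ER-alpha/ERE-luc VM7Luc4E2 cells; 22 hr compound treatment; agonist 0.1 nM E2 final; same-well multiplex.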

[15] = biological target: Androgen receptor (Homo sapiens) (UniProt P10275); experiment: qHTS assay to identify small molecule antagonists of the androgen receptor (AR) signaling pathway using the MDA cell line in the presence of 0.5 nM R1881 (AID 1259243); note: nearly all actives have a fitted effect of over 50% in size
Chain of Androgen receptor (Homo sapiens) (P10275 whole entry, looked up): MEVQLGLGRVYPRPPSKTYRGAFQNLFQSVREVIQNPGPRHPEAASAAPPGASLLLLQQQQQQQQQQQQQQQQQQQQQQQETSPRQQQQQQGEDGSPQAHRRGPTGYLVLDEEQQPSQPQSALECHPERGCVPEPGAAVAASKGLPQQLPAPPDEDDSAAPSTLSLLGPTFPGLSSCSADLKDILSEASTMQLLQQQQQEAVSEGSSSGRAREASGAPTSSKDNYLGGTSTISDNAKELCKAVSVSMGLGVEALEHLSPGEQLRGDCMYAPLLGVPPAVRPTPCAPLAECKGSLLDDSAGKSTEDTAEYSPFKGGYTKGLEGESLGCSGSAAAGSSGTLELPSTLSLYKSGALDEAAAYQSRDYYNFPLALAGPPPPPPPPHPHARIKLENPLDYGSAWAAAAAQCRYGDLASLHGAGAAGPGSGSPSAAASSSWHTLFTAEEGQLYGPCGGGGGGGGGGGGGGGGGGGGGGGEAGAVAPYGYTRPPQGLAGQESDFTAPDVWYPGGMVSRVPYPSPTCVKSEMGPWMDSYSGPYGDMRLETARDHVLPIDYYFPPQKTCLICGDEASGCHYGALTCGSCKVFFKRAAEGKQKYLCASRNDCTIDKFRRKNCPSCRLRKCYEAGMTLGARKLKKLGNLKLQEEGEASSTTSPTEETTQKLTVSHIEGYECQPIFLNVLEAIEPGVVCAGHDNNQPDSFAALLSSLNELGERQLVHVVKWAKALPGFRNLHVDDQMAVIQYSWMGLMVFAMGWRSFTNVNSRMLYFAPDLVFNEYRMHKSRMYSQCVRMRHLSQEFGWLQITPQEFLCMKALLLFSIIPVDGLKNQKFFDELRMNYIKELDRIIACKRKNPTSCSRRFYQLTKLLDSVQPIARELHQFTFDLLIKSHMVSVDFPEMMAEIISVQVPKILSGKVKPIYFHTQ
Summary of the method: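 Steps: seed MDA-kb2 cells, incubate 5 hr at 37C; pin-transfer compounds in DMSO; add R1881 to 0.5 nM final; incubate 16 hr; add ONE-Glo, wait 30 min at room temperature; read luminescence.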

[16] = biological target: Estrogen receptor (Homo sapiens) (UniProt P03372); experiment: qHTS assay to identify small molecule antagonists of the estrogen receptor alpha (ER-alpha) signaling pathway using the BG1 cell line in the presence of 0.1 nM 17-beta-estradiol (AID 1259244); note: nearly all actives have a fitted effect of over 50% in size
Chain of Estrogen receptor (Homo sapiens) (P03372 whole entry, looked up): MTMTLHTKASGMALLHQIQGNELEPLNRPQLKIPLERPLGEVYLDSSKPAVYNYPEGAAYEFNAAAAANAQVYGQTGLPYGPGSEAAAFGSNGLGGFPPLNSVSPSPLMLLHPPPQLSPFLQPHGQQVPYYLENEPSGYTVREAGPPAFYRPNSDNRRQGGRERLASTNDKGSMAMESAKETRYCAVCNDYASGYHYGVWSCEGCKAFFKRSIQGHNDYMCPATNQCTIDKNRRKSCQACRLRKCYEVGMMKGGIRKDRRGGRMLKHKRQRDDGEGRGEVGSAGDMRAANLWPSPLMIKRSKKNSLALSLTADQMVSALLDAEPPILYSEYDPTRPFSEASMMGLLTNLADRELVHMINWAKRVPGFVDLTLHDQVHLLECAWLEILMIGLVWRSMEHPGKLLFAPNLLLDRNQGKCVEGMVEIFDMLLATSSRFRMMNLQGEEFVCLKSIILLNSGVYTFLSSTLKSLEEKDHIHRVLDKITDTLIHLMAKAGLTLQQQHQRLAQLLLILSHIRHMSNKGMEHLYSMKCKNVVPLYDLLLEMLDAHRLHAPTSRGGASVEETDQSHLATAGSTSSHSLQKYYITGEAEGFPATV
Summary of the method: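 After 5 days in hormone-depleted medium (charcoal-stripped serum, no phenol red), VM7Luc4E2 cells were seeded, incubated 24 h, then co-treated with compound and 0.1 nM (final) estradiol for 22 h before luminescence detection.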

[17] = qHTS assay to identify small molecule HDAC inhibitors (AID 1259364); note: nearly all actives have a fitted effect of over 45% in size; note: potency is the fitted concentration of half-maximal effect
Summary of the method: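 Homogeneous cell-based luminescent assay of endogenous class I/II HDAC activity; HCT-116 cells, 2 h compound exposure, 30 min HDAC-Glo development at RT.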

[18] = qHTS assay to identify small molecule agonists of the sonic hedgehog signaling (Shh) pathway - cell viability counter screen (AID 1259366); note: nearly all actives have a fitted effect of over 50% in size
Summary of the method: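 Fluorescence from CellTiter-Fluor reports live cells in this counter screen. NIH/3T3-derived Gli1-Luc reporter cells receive test compounds for 24hr at 37C; reagent goes in at 23hr.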

[19] = qHTS assay to identify small molecule phospholipidosis (PLD) inducers (AID 1259344; active = well fitted curve in the direction sought with a large enough effect; an effect the other way counts as inactive or inconclusive)
Summary of the method: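 Phospholipidosis is scored by imaging LipidTOX-stained pits in HepG2 cells exposed to compound for 24 h at 37 C; pit counts and integrated intensities per well and per cell serve as outputs.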

[20] = qHTS assay to identify small molecule HDAC inhibitors - cell viability counter screen (AID 1259365)
Summary of the method: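 To flag cytotoxic hits, 1,500 wild-type HCT-116 cells per well, plated the day before, receive test compounds for 2hr at 37 C before CellTiter-Glo reagent and a luminescence read.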
% is set by controls: 0 for no effect and ±100 for the full control effect.

Cc1ccc(N=Nc2c(O)c(C(=O)O)cc3ccccc23)c(S(=O)(=O)O)c1
inactive: Potency [1] | Potency [2] | Potency [3] | Potency [4] | Potency [5] | Potency [6] | Potency [7] | Potency [8] | Potency [9] | Potency [10] | outcome [13]
active: Potency [11] 11.8 µM | Potency [12] 13.3 µM

O=C(O)C1(C(=O)Nc2ccc(Cl)cc2Cl)CC1
inactive: Potency [1] | Potency [2] | Potency [3] | Potency [4] | Potency [5] | Potency [6] | Potency [7] | Potency [8] | Potency [10] | Potency [14] | Potency [15] | Potency [16] | Potency [18] | Potency [12] | outcome [13]
active: Potency [17] 13.7 µM

C=CCOc1ccccc1OCC(O)CNC(C)C (stereo not drawn)
inactive: Potency [1] | Potency [2] | Potency [3] | Potency [4] | Potency [5] | Potency [6] | Potency [7] | Potency [8] | Potency [10] | Potency [14] | Potency [11] | Potency [16] | Potency [19] | Potency [17] | Potency [20] | Potency [18] | Potency [12] | outcome [13]

O=C(CS)Nc1ccccc1
inactive: Potency [1] | Potency [2] | Potency [3] | Potency [4] | Potency [5] | Potency [6] | Potency [7] | Potency [8] | Potency [9] | Potency [10] | Potency [16] | Potency [17] | Potency [20] | Potency [18] | Potency [12] | outcome [13]

CN1C[C@H]2c3ccccc3Oc3ccc(Cl)cc3[C@@H]2C1
active: Potency [3] 26.8 µM
inactive: Potency [1] | Potency [2] | Potency [4] | Potency [5] | Potency [6] | Potency [7] | Potency [8] | Potency [10] | Potency [14] | Potency [11] | Potency [16] | PLD induction [19] 1.39% [at 7.66 µM] | Potency [17]

O=C(O)C(S)C(S)C(=O)O (stereo not drawn)
inactive: Potency [1] | Potency [2] | Potency [3] | Potency [4] | Potency [5] | Potency [6] | Potency [7] | Potency [8] | Potency [9] | Potency [10] | Potency [11] | Potency [19] | Potency [17] | Potency [20] | Potency [18] | Potency [12] | outcome [13]

C=C1C(=C/C=C2\CCC[C@]3(C)[C@@H]([C@H](C)/C=C/[C@@H](O)C4CC4)CC[C@@H]23)C[C@@H](O)C[C@@H]1O
active: Potency [6] 19 µM | Potency [7] 19 µM
inactive: Potency [1] | Potency [2] | Potency [3] | Potency [4] | Potency [5] | Potency [8] | Potency [9] | Potency [10] | Potency [11] | Potency [17] | Potency [20] | Potency [18] | Potency [12]

Cc1oc(-c2ccccc2)nc1CCOc1cccc2c1ccn2CCC(=O)O
active: Potency [12] 6.86 µM
inactive: Potency [1] | Potency [2] | Potency [3] | Potency [4] | Potency [5] | Potency [6] | Potency [7] | Potency [8] | Potency [10] | Potency [11] | Potency [16] | Potency [20] | outcome [13]
